Active and inactive are the calls of the source. Rule for the calls: active = hit-call score of the fitted dose curve at least 0.9, where 1 is the maximum; inactive = score below 0.9.

Outcome and AC50 data for 30 compounds are collected here from PubChem BioAssay (EPA / NIEHS).

Read-out in the first experiment: growth arrest and DNA damage 45 (GADD45G), GADD45G (gene 10912)
The experiment in a line: LTEA_HepaRG_GADD45G: Life Technologies and Expression Analysis (LTEA) Assay for growth arrest and DNA damage 45 (GADD45G) using HepaRG (AID 2283499). As to conditions: mRNA level, 48 h; actives raise or lower the signal. The gist of the method: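 Concentration-response in HepaRG: 48 h dosing, 0.5% DMSO, highest level 100 uM. GADD45G expression by qRT-PCR, normalised to endogenous controls; bidirectional fit to DMSO.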
In the case of `CC(C)OC(=O)C(C)(C)Oc1ccc(C(=O)c2ccc(Cl)cc2)cc1`, the call was inactive.

For `CCCC[C@H]1CN(CC2CCOCC2)C(=O)OC12CCN(C1(C)CCN(C(=O)c3c(C)ncnc3C)CC1)CC2`, the compound was called inactive.

For `CCCCCCCCCCCCCCOS(=O)(=O)O`, the result was inactive.

On to `OCC(CO)n1cnc(-c2ccc(F)cc2)c1-c1ccnc(Oc2ccccc2)n1`, for which the compound was classed as inactive.

Regarding `CC(C)(O)c1ccc(CNC(=O)c2cccnc2Oc2ccc(F)cc2)cc1`, the compound was called inactive.

For `Cc1cc(SC2=C(O)C[C@@](CCc3ccc(N)cc3)(C(C)C)OC2=O)c(C(C)(C)C)cc1CO`, the compound was called inactive.

For the compound `N[C@@H](Cc1c[nH]c2ccccc12)C(=O)O`, the outcome was inactive.

For the compound `CC(C)c1cccc(C(C)C)c1`, the result was inactive.

With `CC(=O)S[C@H](C(=O)N[C@H]1Cc2ccccc2[C@H]2CCC[C@@H](C(=O)O)N2C1=O)C(C)C`, the result was inactive.

For the compound `COc1ccc(C(=O)Nc2nc3ccccc3c(NCc3ccccc3)c2C#N)cc1`, the AC50 was 14.3 µM (active).

Turning to `O=C(Oc1ccccc1)c1cccc(C(=O)Oc2ccccc2)c1`, the result was inactive.

For the compound `CN(C)C(=O)NC1(c2ccccc2)CCN(CC[C@@]2(c3ccc(F)c(F)c3)CN(C(=O)c3ccccc3)CCO2)CC1`, the AC50 is 75.1 µM (active).

As to `CC(C)c1cccc(C(C)C)c1NC(=O)NS(=O)(=O)c1cc(C(C)(C)O)co1`, the result was inactive.

`O=C1c2c(O)cccc2Cc2cccc(O)c21`: the result was inactive.

Regarding `O=[Si]=O`, the result was inactive.

For `CC(N)=O`, the outcome was inactive.

Consider `CC(C)(C)c1ccccc1`, for which the call was inactive.

With `Cc1ccc(C(C)(C)C)c(O)c1`, the outcome was inactive.

For `c1ccc2occc2c1`, the outcome was inactive.

Regarding `COC(=O)CCC(=O)OC`, the compound was called inactive.

`CC(=O)CC(c1ccccc1)c1c(O)c2ccccc2oc1=O` (stereo not given): the compound was classed as inactive.

Regarding `CCc1cc(C2=C(C(=O)O)N(c3ccccc3C(F)(F)F)S(=O)(=O)c3ccccc32)cc2c1OCO2`, the compound was classed as inactive.

Consider `CCCCc1nc2cccnc2n1Cc1ccc(-c2ccccc2-c2nnn[nH]2)cc1`, for which the compound was classed as inactive.

Consider `CCCCC(CC)CO` (stereo not given), for which the compound was classed as inactive.

Take `CC1=C(C)S(=O)(=O)CCS1(=O)=O`: the compound was called inactive.

For `CCCCC(CC)COP(=O)(OCC(CC)CCCC)OCC(CC)CCCC` (stereo not given), the call was inactive.

On to `CC(COCC(C)OC(=O)c1ccccc1)OC(=O)c1ccccc1` (stereo not given), for which the result was inactive.

For the compound `CC1(C)C(=O)NC(=O)N1CO`, the compound was called inactive.

With `CCCCCCC(CCCCCCCCCCC(=O)OCC(COC(C)=O)OC(C)=O)OC(C)=O` (stereo not given), the compound was called inactive.

As for `O=Cc1ccccc1C=O`, the outcome was inactive.

Read-out in another experiment: Glutamate-cysteine ligase regulatory (GCLM), GCLM (gene 2730)
The experiment in a line: LTEA_HepaRG_GCLM: Life Technologies and Expression Analysis (LTEA) Assay for Glutamate-cysteine ligase regulatory (GCLM) using HepaRG (AID 2283500). As to conditions: mRNA level, 48 h; actives raise or lower the signal. The gist of the method: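 Differentiated human HepaRG cells exposed 48 h in serum-free induction medium to 8-point half-log concentrations (top 100 uM, 0.5% DMSO), in duplicate. GCLM mRNA quantified by qRT-PCR, normalized to ACTB, GAPDH, POLR2A; bidirectional fitting versus DMSO.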
As for `CC(C)OC(=O)C(C)(C)Oc1ccc(C(=O)c2ccc(Cl)cc2)cc1`, the result was inactive.

On to `CCCCCCCCCCCCCCOS(=O)(=O)O`, for which the outcome was inactive.

As for `CC(C)(O)c1ccc(CNC(=O)c2cccnc2Oc2ccc(F)cc2)cc1`, the compound was called inactive.

Consider `Cc1cc(SC2=C(O)C[C@@](CCc3ccc(N)cc3)(C(C)C)OC2=O)c(C(C)(C)C)cc1CO`, for which the compound was classed as inactive.

For `CC(C)c1cccc(C(C)C)c1`, the compound was called inactive.

Regarding `COc1ccc(C(=O)Nc2nc3ccccc3c(NCc3ccccc3)c2C#N)cc1`, the AC50 was 10.9 µM (active).

Take `O=C(Oc1ccccc1)c1cccc(C(=O)Oc2ccccc2)c1`: the result was inactive.

For the compound `CN(C)C(=O)NC1(c2ccccc2)CCN(CC[C@@]2(c3ccc(F)c(F)c3)CN(C(=O)c3ccccc3)CCO2)CC1`, the result was inactive.

With `O=[Si]=O`, the outcome was inactive.

For the compound `Cc1ccc(C(C)(C)C)c(O)c1`, the call was inactive.

Regarding `COC(=O)CCC(=O)OC`, the compound was called inactive.

As for `CCc1cc(C2=C(C(=O)O)N(c3ccccc3C(F)(F)F)S(=O)(=O)c3ccccc32)cc2c1OCO2`, the AC50 was 68.2 µM (active).

As for `CCCCc1nc2cccnc2n1Cc1ccc(-c2ccccc2-c2nnn[nH]2)cc1`, the compound was classed as inactive.

`CCCCC(CC)CO` (stereo not given): the call was inactive.

Turning to `CC1=C(C)S(=O)(=O)CCS1(=O)=O`, the AC50 was 0.214 µM (active).

`CCCCC(CC)COP(=O)(OCC(CC)CCCC)OCC(CC)CCCC` (stereo not given): the compound was called inactive.

On to `CC1(C)C(=O)NC(=O)N1CO`, for which the compound was classed as inactive.

Regarding `O=Cc1ccccc1C=O`, the compound was classed as inactive.

Read-out in another experiment: Glutathione S-transferase M3 (GSTM3), GSTM3 (gene 2947)
The experiment in a line: LTEA_HepaRG_GSTM3: Life Technologies and Expression Analysis (LTEA) Assay for Glutathione S-transferase M3 (GSTM3) using HepaRG (AID 2283501). As to conditions: mRNA level, 48 h; actives raise or lower the signal. A digest of the protocol:
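Expression of GSTM3 is determined by qRT-PCR in human liver HepaRG cells treated 48 h with an 8-point half-log range from 100 uM in 0.5% DMSO.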
For `CCCC[C@H]1CN(CC2CCOCC2)C(=O)OC12CCN(C1(C)CCN(C(=O)c3c(C)ncnc3C)CC1)CC2`, the compound was called inactive.

With `CCCCCCCCCCCCCCOS(=O)(=O)O`, the compound was called inactive.

Consider `Cc1cc(SC2=C(O)C[C@@](CCc3ccc(N)cc3)(C(C)C)OC2=O)c(C(C)(C)C)cc1CO`, for which the compound was classed as inactive.

Consider `COc1ccc(C(=O)Nc2nc3ccccc3c(NCc3ccccc3)c2C#N)cc1`, for which the compound was called inactive.

In the case of `O=C(Oc1ccccc1)c1cccc(C(=O)Oc2ccccc2)c1`, the outcome was inactive.

As to `CN(C)C(=O)NC1(c2ccccc2)CCN(CC[C@@]2(c3ccc(F)c(F)c3)CN(C(=O)c3ccccc3)CCO2)CC1`, the compound was classed as inactive.

For `CC(C)c1cccc(C(C)C)c1NC(=O)NS(=O)(=O)c1cc(C(C)(C)O)co1`, the compound was called inactive.

Take `CC(N)=O`: the call was inactive.

Consider `Cc1ccc(C(C)(C)C)c(O)c1`, for which the compound was called inactive.

As for `c1ccc2occc2c1`, the call was inactive.

As to `CC(=O)CC(c1ccccc1)c1c(O)c2ccccc2oc1=O` (stereo not given), the result was inactive.

Turning to `CCc1cc(C2=C(C(=O)O)N(c3ccccc3C(F)(F)F)S(=O)(=O)c3ccccc32)cc2c1OCO2`, the call was inactive.

Consider `CCCCc1nc2cccnc2n1Cc1ccc(-c2ccccc2-c2nnn[nH]2)cc1`, for which the outcome was inactive.

Turning to `CCCCC(CC)CO` (stereo not given), the outcome was inactive.

On to `CC1=C(C)S(=O)(=O)CCS1(=O)=O`, for which the call was inactive.

In the case of `CCCCC(CC)COP(=O)(OCC(CC)CCCC)OCC(CC)CCCC` (stereo not given), the outcome was inactive.

As to `CCCCCCC(CCCCCCCCCCC(=O)OCC(COC(C)=O)OC(C)=O)OC(C)=O` (stereo not given), the result was inactive.

The term AC50 denotes the midpoint of the concentration-response curve, whichever way the signal moves.
